Assay outcomes as filed in PubChem BioAssay.
CDK5 inh – blocks human CDK5/p35 kinase activity. AID 488839. Q00535+Q15078. inhibition, % at 10 µM. Recombinant CDK5/p35, ADP-Glo luminescence, 60 min. hit rate 0.01% among 330,000;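 active = highest replicate inhibition of at least 50% and at least 75% of replicates reaching 50%; inconclusive = only one of the two criteria met; inactive = both criteria failed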;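 also: plate controls were DMSO neutral control for no effect and GW8510 at 10 µM for full effect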
esBAF inh – inhibitors of esBAF chromatin remodeling in mouse ES cells; Bmi1-luciferase knock-in reporter, 24 h; 100% = twice the neutral-well signal; reporter increase, % at 12.5 µM; hit rate 2% among 350,000; in the data active = activation above about 40%; inconclusive = no clear call, values can overlap the other calls;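 also: 0% = median of the plate's neutral control wells and 100% = double that signal; a rise in the Bmi1 reporter signal indicates esBAF inhibition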
DYRK1A inh – inhibitors of rat Dyrk1A kinase; ADP-Glo luminescence, NFATc1 peptide; hit rate 0.43% among 310,000; Q63470; inhibition, % at 12.5 µM; in the data active = inhibition above about 50%;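 also: plate controls were vehicle with enzyme for no effect and no enzyme for full effect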
SMARCA2 act – increases SMARCA2 function in MMTV reporter cells. MG213 cells, MMTV-luciferase reporter, dexamethasone, overnight. activation, % at 9.1 µM. hit rate 1% among 370,000. AID 652017; in the data active = activation above about 7.8%;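 also: 0% = vehicle wells and 100% = reference activator wells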
dFosB activator – activators of mouse delta FosB homodimer. P13346. purified delta FosB, TAMRA-CDK5 oligo fluorescence polarization; percent of positive-control signal above neutral wells. activation, % at 25 µM. hit rate 0.99% among 340,000;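 active = mean activation above about 17%, with every replicate also reaching it, limit read from the data, passing the limit was not always enough; inconclusive = only one of the two conditions met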
Target sequence (P13346 whole entry, looked up): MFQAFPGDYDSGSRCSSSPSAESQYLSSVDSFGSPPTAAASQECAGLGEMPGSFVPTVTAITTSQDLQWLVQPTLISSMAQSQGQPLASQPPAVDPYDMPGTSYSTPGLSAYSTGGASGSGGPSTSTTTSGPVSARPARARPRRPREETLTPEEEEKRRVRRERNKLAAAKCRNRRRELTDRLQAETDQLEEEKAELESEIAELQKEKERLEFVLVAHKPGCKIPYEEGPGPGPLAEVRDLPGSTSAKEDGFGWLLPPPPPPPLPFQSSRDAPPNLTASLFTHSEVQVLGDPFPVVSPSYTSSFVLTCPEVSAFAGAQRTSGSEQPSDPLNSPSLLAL
Rtt109 HAT inh – inhibitors of Candida albicans Rtt109/Vps75 histone acetyltransferase; Q5AAJ8; purified Rtt109/Vps75, ThioGlo CoA-SH fluorescence, 4 h; inhibition, % at 34.9 µM; hit rate 0.16% among 330,000; AID 540336;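 active = inhibition of at least 50% in every replicate; inconclusive = best replicate reaches 50% inhibition but some replicates fall short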
Target sequence (Q5AAJ8 whole entry, looked up): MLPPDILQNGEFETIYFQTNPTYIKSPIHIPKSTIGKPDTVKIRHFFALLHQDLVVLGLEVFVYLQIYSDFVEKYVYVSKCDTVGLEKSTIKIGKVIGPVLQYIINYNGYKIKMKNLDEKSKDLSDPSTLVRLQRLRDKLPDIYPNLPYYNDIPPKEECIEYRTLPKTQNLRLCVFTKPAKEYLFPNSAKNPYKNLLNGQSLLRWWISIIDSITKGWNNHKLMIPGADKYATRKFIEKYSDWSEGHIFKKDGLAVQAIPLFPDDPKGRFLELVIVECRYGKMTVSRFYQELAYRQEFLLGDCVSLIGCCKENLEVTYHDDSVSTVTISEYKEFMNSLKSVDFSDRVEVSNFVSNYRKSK
SMARCA2 act conf – SMARCA2 activation, confirmation screen | shares compounds with SMARCA2 act | MG213 cells, MMTV-luciferase with dexamethasone, luminescence, overnight; MG213 cells expressing E1A, Rb sequestered; DMSO wells 0%, reference activator 100% | activation, % at 9.1 µM | hit rate 30% among 3,500 | AID 652260;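 active = activation above its plate's cutoff, the mean activation of tested wells plus 3 SD, cut at about 7.9% in these data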
VP16 Luc act – activates GAL4-VP16 luciferase, flagging SMARCA2 activator hits; activation, % at 9.1 µM; shares compounds with SMARCA2 act; hit rate 41% among 3,500; HEK293 GAL4-VP16 pG5luc reporter, luciferase luminescence; scaled: DMSO wells 0%, SAHA wells 100%;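 active = activation above the solvent-only control well mean plus 3 SD, averaged across control plates, cut at about 5.2% in these data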
The depositor's hits bear a star; ? = inconclusive; nt = no result shown. Hits are enriched below; roughly 3.2% of the tested compounds scored in any of these assays.

SMILES	CDK5 inh	esBAF inh	DYRK1A inh	SMARCA2 act	dFosB activator	Rtt109 HAT inh	SMARCA2 act conf	VP16 Luc act
COc1ccc(C2N(c3cc(Cl)ccc3OC)C(=O)C3CCCN32)c(OC)c1 (configuration not stated)	2.3	1.3	-0.4	9.5*	-10.2	5.9	2.6	-0.2
Oc1ccc(/C=N/Nc2ccnc3cc(Cl)ccc23)c(O)c1	-3.2	32.6	19.8	15.4*	?	1.9	18.4*	1.6
CCCC(=O)Nc1ccc2c(c1)C(=O)N(C)C[C@H](OC)[C@@H](C)CN(Cc1cccc(F)c1)[C@H](C)CO2	nt	6.9	nt	nt	nt	nt	nt	nt
O=c1[nH]c2ccccc2c2nc3ccccn3c12	6.6	49.5*	21.7	12.0*	-60.4	4.9	16.3*	7.1*
CC1(C)CC(=O)CC2(C1)NCC(c1ccccc1)c1c2[nH]c2ccccc12 (configuration not stated)	-0.7	-0.6	-0.5	8.7*	-10.4	22.6	-1.9	1.2
O=C(Nc1ccc(C(F)(F)F)cc1)Nc1ccc2c(c1)[C@@H]1C[C@H](CC(=O)N3CCc4ccccc4C3)O[C@@H](CO)[C@@H]1O2	nt	3.1	nt	nt	nt	nt	nt	nt
Cc1ccc(C(=O)/C=C2\NCCNC2=O)cc1	-3.6	nt	-0.7	11.8*	7.2	17.0	11.6*	15.0*
CO[C@H]1CN(C)C(=O)c2ccc(NS(C)(=O)=O)cc2OC[C@@H](C)N(CCC(F)(F)F)C[C@H]1C	nt	-1.2	nt	nt	nt	nt	nt	nt
COc1ccc(-c2nnc(-c3ccc(N(C)C)cc3)o2)cc1	0.4	36.9	3.1	16.4*	-3.7	1.2	12.1*	1.1
CC1CCc2c(sc(NC(=O)C3CCCO3)c2C#N)C1 (configuration not stated)	1.1	?	6.8	14.4*	2.9	11.0	3.7	11.6*
C[C@H]1CN([C@@H](C)CO)C(=O)c2cc(NC(=O)Nc3cccc4ccccc34)ccc2O[C@H]1CN(C)S(=O)(=O)c1ccccc1	nt	-2.4	nt	nt	nt	nt	nt	nt
C[C@@H]1CN([C@H](C)CO)C(=O)c2cc(C#C[C@@H](C)O)cnc2O[C@@H]1CN(C)Cc1ccccn1	nt	-1.6	nt	nt	nt	nt	nt	nt
O=c1c(-c2ccc(O)cc2)coc2cc(O)ccc12	2.2	37.5	31.0	0.1	-5.9	0.7	nt	nt
CC(=O)Nc1ccc(NC(=O)/C=C/c2ccc3c(c2)OCO3)cc1	2.5	nt	2.2	0.8	-2.1	-7.2	nt	nt
O=C(Nc1ccncc1)c1sc2ccccc2c1Cl	1.1	nt	nt	-1.1	-23.9	2.5	nt	nt
CCN1CCN(c2ccc(NC(=O)c3ccc4c(c3)OCCO4)cc2C)CC1	-0.2	-0.6	-4.0	10.9*	-8.7	-14.5	7.1	7.9*
c1ccc2c(c1)nnn2-c1ncnc2sccc12	-0.1	16.5	-2.6	11.6*	-20.2	12.7	9.9*	5.1
CC(=O)Nc1ccc2sn(-c3ccccc3)c(=O)c2c1	nt	-0.6	nt	17.3*	nt	nt	8.8*	0.9
C[C@@H]1CN([C@H](C)CO)C(=O)c2cc(NC(=O)c3ccncc3)ccc2O[C@@H](C)CCCCO[C@H]1CN(C)C	nt	1.5	nt	nt	nt	nt	nt	nt
CC(=O)c1ccc(N2CCN(S(=O)(=O)c3ccc4c(c3)C(Cl)(Cl)C(=O)N4)CC2)cc1	nt	-8.8	nt	10.1*	nt	nt	3.7	1.2
Cc1ccccc1C(=O)OCCN1CCOCC1	2.2	nt	-4.1	8.3*	-1.9	-3.4	0.6	0.6
CC(=O)Nc1cccc(NC(=O)CSc2ncc(C(=O)Nc3ccccc3)c(=O)n2C)c1	-1.3	7.9	-2.0	12.1*	-1.8	29.9	28.4*	1.6
CCN(CC)c1ccc(/C=N/Nc2nc(C)cc(C)n2)cc1	nt	nt	nt	8.1*	nt	nt	-4.2	1.3
COCC(=O)Nc1c(C(=O)Nc2cccc(OC)c2)oc2ccccc12	-1.0	26.1	9.1	10.0*	-46.0	nt	12.1*	6.2*
O=C(C[C@H]1C[C@@H]2c3cc(NC(=O)C4CCC4)ccc3O[C@@H]2[C@@H](CO)O1)NCc1ccccc1F	nt	11.6	nt	nt	nt	nt	nt	nt
SMILES	CDK5 inh	esBAF inh	DYRK1A inh	SMARCA2 act	dFosB activator	Rtt109 HAT inh	SMARCA2 act conf	VP16 Luc act
CCOc1ccc(C(=O)NCC(=O)OCC(=O)Nc2nnc(-c3ccccc3)o2)cc1	0.4	-1.7	8.7	7.2	-9.4	-6.8	nt	nt
CC(C)(C)C(=O)CSc1nc2ncc(Br)cc2[nH]1	-0.5	9.1	6.9	-1.2	-2.7	0.0	nt	nt
Cc1ccc(S(=O)(=O)Nc2ccc3c(c2)CC(=O)N([C@H](C)CO)C[C@@H](C)[C@H](CN(C)Cc2ccc(C(=O)O)cc2)O3)cc1	nt	10.4	nt	nt	nt	nt	nt	nt
C=CCSc1nnc(NC(=O)C2=COCCO2)s1	2.2	29.4	11.5	8.0*	0.3	-16.3	8.2*	10.6*
C[C@@H]1CN([C@H](C)CO)S(=O)(=O)c2ccc(-c3cccnc3)cc2O[C@H]1CN(C)C(=O)C1CCCCC1	nt	1.5	nt	nt	nt	nt	nt	nt
O=C(O)c1ccc2c3n(nc2c1)-c1ccc(Cl)cc1CO3	nt	nt	nt	3.7	nt	nt	nt	nt
COC(=O)N(C)C[C@H]1OCc2cnnn2CCCC(=O)N([C@@H](C)CO)C[C@@H]1C	nt	-0.5	nt	8.6*	nt	nt	-3.3	0.3
CCOC(=O)C1CCCCN1Cc1cccc(F)c1 (configuration not stated)	-1.6	0.7	0.6	8.8*	-0.8	-22.1	1.3	0.3
COC1=C/C(=C/c2c(N)n3c(nc2=O)sc2cc(S(C)(=O)=O)ccc23)C=CC1=O	1.4	11.7	15.2	-0.6	-7.9	3.4	nt	nt
O=c1cc(-c2ccc3c(c2)OCO3)oc2ccccc12	0.9	27.9	46.7	17.5*	-13.8	3.7	6.4	7.3*
COc1ccc(C(=O)Nc2cccc(-c3cnc4ccccc4n3)c2)cc1	-0.4	36.6	3.4	8.4*	-7.8	3.1	-2.7	3.5
NC(=O)c1sc2nc3c(cc2c1N)CCCCCC3	1.1	45.8*	18.5	11.1*	-9.9	-3.8	0.3	2.5
O=C1NC(=Nc2ccccc2)S/C1=C\c1cccs1	1.0	nt	6.9	12.6*	9.6	-7.4	15.3*	6.8*
C[C@@H]1CN([C@@H](C)CO)C(=O)c2cc(C3=CCCC3)cnc2O[C@@H]1CN(C)C(=O)NC1CCCC1	nt	-3.3	nt	nt	nt	nt	nt	nt
O=C(C[C@@H]1C[C@H]2c3cc(NC(=O)c4cccnc4)ccc3O[C@H]2[C@H](CO)O1)NCc1ccccn1	nt	-2.9	nt	nt	nt	nt	nt	nt
O=C(N[C@H]1CC[C@@H](CCNS(=O)(=O)c2ccc(F)cc2)O[C@@H]1CO)C1CCOCC1	nt	1.4	nt	nt	nt	nt	nt	nt
O=C(C[C@@H]1C=C[C@H](NC(=O)c2cccc(F)c2)[C@H](CO)O1)NCc1ccccc1	nt	2.6	nt	nt	nt	nt	nt	nt
O=C(NC1CCCCC1)c1ccc(-c2ccccc2[N+](=O)[O-])o1	1.9	89.2*	1.4	10.7*	-0.1	3.1	8.7*	12.3*
